14 molecules from PubChem BioAssay (NCI) can be followed below.

Among the test systems are SK-MEL-2 melanoma; EKVX NSCLC; UO-31 renal; TK-10 renal; ACHN renal; CAKI-1 renal; A498 renal; CCRF-CEM leukemia; MOLT-4 leukemia.
Holding throughout (experiment): NCI-60 one-dose screen, 48 h (100 = growth as untreated, 0 = no growth, -100 = all killed)
What all share (details): 10 µM unless noted

The panel holds about 83,000 compounds, 20% with a hit somewhere; the sample as a whole holds those more often.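 Testing used 96-well plates and a 48-hour single-concentration exposure. Example: -40 means 40% of the starting cells died.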 Unmarked numbers belong to inactive results. Calls of active or inactive are those of the source. How the source made its calls: active means growth percent below 10; inactive means the rest.

Regarding `NS(=O)(=O)c1ccc(N=Nc2c(O)n(CC(=O)Nc3ccccc3Cl)c3ccccc23)cc1`, the growth is 9.55% (active) in the experiment with SK-MEL-2 melanoma; 38.1% in the experiment on EKVX NSCLC; 2.95% (active) with UO-31 renal; 63% with TK-10 renal; 6.65% (active) with ACHN renal; 16.6% in the experiment on CAKI-1 renal. Further, the values for the growth in the experiment on A498 renal, in the experiment with CCRF-CEM leukemia and in the experiment on MOLT-4 leukemia were 80.2%, 50.5% and 26.7%, respectively.

Turning to `CCN(CC)c1ccnc(CNCCSC(c2ccccc2)(c2ccccc2)c2ccc(OC)cc2)c1`, the growth was -35.8% (active) in the experiment with SK-MEL-2 melanoma; -8.82% (active) with EKVX NSCLC; 8.36% (active) with UO-31 renal; 1.59% (active) in the experiment with TK-10 renal; 12.2% in the experiment on ACHN renal; 0.0931% (active) in the experiment on CAKI-1 renal. For the same molecule, the growth with A498 renal is -84.5% (active); in the experiment on CCRF-CEM leukemia it was -3.59% (active); in the experiment on MOLT-4 leukemia, 12.9%.

For the molecule `COc1ccc(N2N=C(c3ccc4c(c3)OCO4)CC2c2cccc(NC(=O)CCNS(=O)(=O)c3ccc(Cl)cc3)c2)cc1` (stereo unspecified), the growth is 44.5% with SK-MEL-2 melanoma; 13.1% with EKVX NSCLC; 35.3% in the experiment with UO-31 renal; 51.9% in the experiment with TK-10 renal; 24.9% in the experiment with ACHN renal; 30.4% with CAKI-1 renal. Moreover, the growth with A498 renal was -4.53% (active); in the experiment with CCRF-CEM leukemia, 18.7%; in the experiment with MOLT-4 leukemia it was 10.3%.

Take `O=c1[nH]c2ccccc2cc1CSc1nccc(-c2ccc3ccccc3c2)n1`: the growth in the experiment on SK-MEL-2 melanoma is 84.5%; with EKVX NSCLC, 49.4%; in the experiment with UO-31 renal, 78.6%; with TK-10 renal, 83%; in the experiment with ACHN renal it was 95.8%; in the experiment on CAKI-1 renal it was 56.6%. In addition, the growth was 114% with A498 renal, 33.1% in the experiment on CCRF-CEM leukemia and 21.9% in the experiment on MOLT-4 leukemia.

On to `O=C(N=Nc1c(O)[nH]c2ccc([N+](=O)[O-])cc12)c1ccc2nc(-c3ccccc3)[nH]c2c1`, for which the growth with SK-MEL-2 melanoma was 77%; with EKVX NSCLC, 97.5%; in the experiment on UO-31 renal, 84.4%; in the experiment on TK-10 renal, 140%; in the experiment with ACHN renal, 101%; with CAKI-1 renal, 91.7%. The results for the growth with A498 renal, in the experiment on CCRF-CEM leukemia and in the experiment on MOLT-4 leukemia were 122%, 32.7% and 43.3%, respectively.

Turning to `O=C(CSc1nc2ccccc2c(=O)[nH]1)NCCN1CCCCC1`, the growth was 92.5% in the experiment on SK-MEL-2 melanoma; 93.7% with EKVX NSCLC; 78.6% in the experiment on UO-31 renal; 94.9% in the experiment on TK-10 renal; 103% with ACHN renal; 82.4% in the experiment with CAKI-1 renal. Moreover, the growth with A498 renal is 105%; in the experiment on CCRF-CEM leukemia it was 98.5%; with MOLT-4 leukemia it was 103%.

Take `Cc1ccc(-n2c(-c3cc4ccccc4nc3Cl)noc2=O)cc1`: the growth in the experiment on SK-MEL-2 melanoma was 80.9%; in the experiment on EKVX NSCLC, 47.5%; with UO-31 renal it was 72.4%; in the experiment with TK-10 renal it was 122%; with ACHN renal, 93.6%; in the experiment on CAKI-1 renal, 49.8%. Further, the values for the growth in the experiment with A498 renal, in the experiment on CCRF-CEM leukemia and in the experiment on MOLT-4 leukemia were 137%, 84.6% and 76.5%, respectively.

On to `N/C(=N\N=C\c1ccc([N+](=O)[O-])cc1)c1c(N)nc(=S)[nH]c1-c1ccc(Cl)cc1Cl`, for which the growth with SK-MEL-2 melanoma is 93.4%; in the experiment with EKVX NSCLC, 98.9%; in the experiment on UO-31 renal it was 98.3%; in the experiment on TK-10 renal, 142%; in the experiment on ACHN renal it was 88.9%; in the experiment on CAKI-1 renal, 78.9%. The growth was 160% in the experiment with A498 renal, 106% in the experiment with CCRF-CEM leukemia and 94% in the experiment with MOLT-4 leukemia.

On to `CC1(C)CC[C@]2(C(=O)Nc3ccc(Br)cc3)CC[C@]3(C)C(=CCC4[C@@]5(C)C[C@@H](O)[C@H](O)[C@@](C)(CO)C5CC[C@]43C)C2C1` (stereo partly specified), for which the growth with SK-MEL-2 melanoma was -19.8% (active); in the experiment with EKVX NSCLC, 15.5%; in the experiment with UO-31 renal, 21.1%; in the experiment with TK-10 renal, 22.5%; with ACHN renal it was 17.7%; with CAKI-1 renal, 20.6%. Besides, the growth with A498 renal was -45.2% (active); in the experiment with CCRF-CEM leukemia it was -19.8% (active); in the experiment with MOLT-4 leukemia, -10.5% (active).

For `CCCCCCCCc1ccc(C(=O)Nc2cccc(P(=O)(O)O)c2)cc1`, the growth was 106% with SK-MEL-2 melanoma; 103% in the experiment on EKVX NSCLC; 97.5% in the experiment on UO-31 renal; 105% in the experiment on TK-10 renal; 110% with ACHN renal; 93.6% with CAKI-1 renal. The values for the growth in the experiment on A498 renal, in the experiment with CCRF-CEM leukemia and in the experiment with MOLT-4 leukemia were 105%, 79.6% and 98.6%, respectively.

Consider `COc1ccc2[nH]c(=O)c(CSc3nccc(-c4ccc(OC)c(OC)c4)n3)cc2c1`, for which the growth in the experiment on SK-MEL-2 melanoma is 44.2%; with EKVX NSCLC it was 15.7%; in the experiment with UO-31 renal, 16.1%; in the experiment on TK-10 renal, 26.4%; with ACHN renal it was 24.4%; in the experiment with CAKI-1 renal, -10.2% (active). Besides, the figures for the growth with A498 renal, with CCRF-CEM leukemia and in the experiment on MOLT-4 leukemia were 47.8%, 31.3% and 7.07% (active), respectively.

As for `COc1cc2oc(-c3cccc(C(=O)Nc4cccc([N+](=O)[O-])c4)c3)cc(=O)c2c(OC)c1OC`, the growth was -0.125% (active) in the experiment with SK-MEL-2 melanoma; 41.6% with EKVX NSCLC; 0.82% (active) in the experiment with UO-31 renal; 37.2% in the experiment with TK-10 renal; 16.2% with ACHN renal; 8.83% (active) in the experiment with CAKI-1 renal. In addition, the growth in the experiment with A498 renal was 3.68% (active); in the experiment on CCRF-CEM leukemia, 84.1%; in the experiment on MOLT-4 leukemia it was 64.6%.

In the case of `Clc1ccc(-c2ccc(OCCCN3CCN(c4ccncc4)CC3)cc2)cc1`, the growth is 100% in the experiment with SK-MEL-2 melanoma; 30.7% in the experiment with EKVX NSCLC; 66.3% in the experiment on UO-31 renal; 89.5% in the experiment with TK-10 renal; 87.8% in the experiment with ACHN renal; 66.6% in the experiment with CAKI-1 renal. Moreover, the values for the growth in the experiment on A498 renal, in the experiment on CCRF-CEM leukemia and in the experiment on MOLT-4 leukemia were 84.7%, 4.35% (active) and 1.95% (active), respectively.

Take `COc1c(F)ccc(C(=O)Nc2ccc3nc(NC(=O)C4CCCN(S(=O)(=O)C5CC5)C4)sc3c2)c1F` (stereo unspecified): the growth with SK-MEL-2 melanoma is 54.9%; in the experiment on EKVX NSCLC, 31.5%; in the experiment on UO-31 renal it was 43.1%; in the experiment on TK-10 renal, 74.5%; in the experiment on ACHN renal it was 47%; in the experiment with CAKI-1 renal it was 46.6%. The growth with A498 renal is 76%; in the experiment with CCRF-CEM leukemia, 18%; with MOLT-4 leukemia, 3.08% (active).
